Experimental data from PubChem BioAssay AID1159580 (chemical genetic matrix, 2015).
The campaign covered roughly 5,500 compounds. About 2,000 (36%) were called active. About 18% were inconclusive and are not listed. No stated cut-off is given here; in the data, active means normalized growth mostly below about 0.91 (no sharp cut-off); inconclusive means no clear call, values can overlap the other calls; inactive means mostly above about 0.92. This is one part of the list.

Experiment: chemical genetic growth profiling, strain panel (AID 1159580);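 further: tested at 20 µM; growth read once vehicle control cultures reached saturation at 30 °C; 1 = growth at the plate median or of vehicle wells; lower values mean less growth of the strain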
Conditions: growth OD
[1] = S. cerevisiae deletion strains, locus YDL101C, strain DUN1, hits give low values
[2] = S. cerevisiae deletion strains, locus YHR030C, strain SLT2, hits give low values

Measured: normalized growth

CC(=O)/C(=C\Nc1ncccn1)S(=O)(=O)c1ccc(Cl)cc1
inactive: S. cerevisiae deletion strains, locus YAL013W, strain DEP1, hits give low values 1.01 | S. cerevisiae deletion strains, locus YBR229C, strain ROT2, hits give low values 1 | S. cerevisiae deletion strains, locus YCL061C, strain MRC1, hits give low values 1 | [1] 1.01 | S. cerevisiae deletion strains, locus YDR150W, strain NUM1, hits give low values 0.977 | S. cerevisiae deletion strains, locus YEL061C, strain CIN8, hits give low values 1 | S. cerevisiae deletion strains, locus YGR078C, strain PAC10, hits give low values 1 | S. cerevisiae deletion strains, locus YGR229C, strain SMI1, hits give low values 1 | [2] 0.822 | S. cerevisiae deletion strains, locus YHR087W, strain rtc3, hits give low values 0.98 | S. cerevisiae deletion strains, locus YJL187C, strain SWE1, hits give low values 1 | S. cerevisiae deletion strains, locus YJR043C, strain POL32, hits give low values 1.05 | S. cerevisiae deletion strains, locus YJR075W, strain HOC1, hits give low values 0.941 | S. cerevisiae deletion strains, locus YLR039C, strain RIC1, hits give low values 0.927 | S. cerevisiae deletion strains, locus YLR058C, strain SHM2 (second series), hits give low values 0.993 | S. cerevisiae deletion strains, locus YLR085C, strain ARP6, hits give low values 0.918 | S. cerevisiae deletion strains, locus YLR262C, strain YPT6, hits give low values 0.89 | S. cerevisiae deletion strains, locus YML094W, strain GIM5, hits give low values 0.97 | S. cerevisiae deletion strains, locus YMR219W, strain ESC1, hits give low values 0.998 | S. cerevisiae deletion strains, locus YMR263W, strain SAP30, hits give low values 0.987 | S. cerevisiae deletion strains, locus YNL128W, strain TEP1, hits give low values 1.01 | S. cerevisiae deletion strains, locus YNL153C, strain GIM3, hits give low values 1.01 | S. cerevisiae deletion strains, locus YNL298W, strain CLA4 (second series), hits give low values 0.954 | S. cerevisiae deletion strains, locus YNL322C, strain KRE1, hits give low values 0.946 | S. cerevisiae deletion strains, locus YNR030W, strain Alg12, hits give low values 0.975 | S. cerevisiae deletion strains, locus YPL055C, strain LGE1, hits give low values 0.925 | S. cerevisiae deletion strains, locus YPL241C, strain CIN2, hits give low values 0.98 | S. cerevisiae deletion strains, locus YPR135W, strain CTF4, hits give low values 0.9 | S. cerevisiae strains, strain wild type, hits give low values 1

N#C/C(=N/Nc1ccccc1Cl)S(=O)(=O)c1ccc(Cl)cc1
inactive: S. cerevisiae deletion strains, locus YAR019C, strain CDC15, hits give low values 0.976 | S. cerevisiae deletion strains, locus YBL105C, strain PKC1, hits give low values 0.97 | S. cerevisiae deletion strains, locus YBR135W, strain CKS1, hits give low values 0.964 | S. cerevisiae deletion strains, locus YBR136W, strain MEC1, hits give low values 0.968 | S. cerevisiae deletion strains, locus YBR160W, strain CDC28, hits give low values 0.969 | S. cerevisiae deletion strains, locus YDL017W, strain CDC7, hits give low values 0.976 | S. cerevisiae deletion strains, locus YDL028C, strain MPS1, hits give low values 0.975 | [1] 0.978 | S. cerevisiae deletion strains, locus YDL108W, strain KIN28, hits give low values 0.977 | S. cerevisiae deletion strains, locus YDL132W, strain cdc53, hits give low values 0.971 | S. cerevisiae deletion strains, locus YDL214C, strain PRR2, hits give low values 0.889 | S. cerevisiae deletion strains, locus YDR052C, strain DBF4, hits give low values 0.966 | S. cerevisiae deletion strains, locus YDR054C, strain cdc34, hits give low values 0.966 | S. cerevisiae deletion strains, locus YDR226W, strain ADK1, hits give low values 0.974 | S. cerevisiae deletion strains, locus YDR477W, strain SNF1, hits give low values 0.889 | S. cerevisiae deletion strains, locus YER123W, strain YCK3, hits give low values 0.882 | S. cerevisiae deletion strains, locus YER133W, strain GLC7, hits give low values 0.909 | S. cerevisiae deletion strains, locus YFL009W, strain cdc4, hits give low values 0.968 | S. cerevisiae deletion strains, locus YFL029C, strain CAK1, hits give low values 0.969 | S. cerevisiae deletion strains, locus YFR003C, strain YPI1, hits give low values 0.973 | S. cerevisiae deletion strains, locus YFR019W, strain FAB1, hits give low values 0.859 | S. cerevisiae deletion strains, locus YFR028C, strain CDC14, hits give low values 0.95 | S. cerevisiae deletion strains, locus YGR040W, strain KSS1, hits give low values 0.889 | S. cerevisiae deletion strains, locus YGR052W, strain FMP48, hits give low values 0.869 | S. cerevisiae deletion strains, locus YGR092W, strain DBF2, hits give low values 0.715 | [2] 0.916 | S. cerevisiae deletion strains, locus YHR079C, strain IRE1, hits give low values 0.955 | S. cerevisiae deletion strains, locus YHR082C, strain KSP1, hits give low values 0.918 | S. cerevisiae deletion strains, locus YHR205W, strain SCH9, hits give low values 0.866 | S. cerevisiae deletion strains, locus YIL147C, strain SLN1, hits give low values 0.968 | S. cerevisiae deletion strains, locus YJL095W, strain BCK1, hits give low values 0.852 | S. cerevisiae deletion strains, locus YJL128C, strain PBS2, hits give low values 0.944 | S. cerevisiae deletion strains, locus YJL157C, strain FAR1, hits give low values 0.909 | S. cerevisiae deletion strains, locus YJR016C, strain ILV3, hits give low values 0.974 | S. cerevisiae deletion strains, locus YJR066W, strain TOR1 (second series), hits give low values 0.877 | S. cerevisiae deletion strains, locus YJR066W, strain TOR1, hits give low values 0.962 | S. cerevisiae deletion strains, locus YKL048C, strain ELM1, hits give low values 0.886 | S. cerevisiae deletion strains, locus YKL067W, strain YNK1, hits give low values 0.911 | S. cerevisiae deletion strains, locus YKL101W, strain HSL1, hits give low values 0.835 | S. cerevisiae deletion strains, locus YKL193C, strain SDS22, hits give low values 0.976 | S. cerevisiae deletion strains, locus YKL203C, strain TOR2, hits give low values 0.943 | S. cerevisiae deletion strains, locus YLR113W, strain HOG1, hits give low values 0.877 | S. cerevisiae deletion strains, locus YLR133W, strain CKI1, hits give low values 0.847 | S. cerevisiae deletion strains, locus YLR403W, strain SFP1, hits give low values 0.811 | S. cerevisiae deletion strains, locus YML070W, strain DAK1, hits give low values 0.883 | S. cerevisiae deletion strains, locus YMR001C, strain CDC5, hits give low values 0.969 | S. cerevisiae deletion strains, locus YMR205C, strain PFK2 (second series), hits give low values 0.918 | S. cerevisiae deletion strains, locus YMR277W, strain FCP1, hits give low values 0.973 | S. cerevisiae deletion strains, locus YNL006W, strain LST8, hits give low values 0.979 | S. cerevisiae deletion strains, locus YNL020C, strain ARK1, hits give low values 0.828 | S. cerevisiae deletion strains, locus YNL161W, strain CBK1, hits give low values 0.971 | S. cerevisiae deletion strains, locus YNL183C, strain NPR1, hits give low values 0.94 | S. cerevisiae deletion strains, locus YNL207W, strain RIO2, hits give low values 0.954 | S. cerevisiae deletion strains, locus YNL222W, strain SSU72, hits give low values 0.977 | S. cerevisiae deletion strains, locus YNL307C, strain MCK1 (second series), hits give low values 0.787 | S. cerevisiae deletion strains, locus YOL078W, strain AVO1, hits give low values 0.968 | S. cerevisiae deletion strains, locus YOL136C, strain PFK27, hits give low values 0.832 | S. cerevisiae deletion strains, locus YOR061W, strain CKA2, hits give low values 0.851 | S. cerevisiae deletion strains, locus YOR119C, strain RIO1, hits give low values 0.957 | S. cerevisiae deletion strains, locus YOR231W, strain MKK1, hits give low values 0.895 | S. cerevisiae deletion strains, locus YOR329C, strain SCD5, hits give low values 0.979 | S. cerevisiae deletion strains, locus YPL031C, strain PHO85, hits give low values 0.856 | S. cerevisiae deletion strains, locus YPL153C, strain RAD53, hits give low values 0.889 | S. cerevisiae deletion strains, locus YPL204W, strain HRR25, hits give low values 0.814 | S. cerevisiae deletion strains, locus YPL209C, strain IPL1, hits give low values 0.975 | S. cerevisiae deletion strains, locus YPL256C, strain CLN2, hits give low values 0.939 | S. cerevisiae deletion strains, locus YPR025C, strain CCL1, hits give low values 0.978 | S. cerevisiae deletion strains, locus YPR106W, strain ISR1, hits give low values 0.966 | S. cerevisiae deletion strains, locus YPR111W, strain DBF20, hits give low values 0.961 | S. cerevisiae deletion strains, strain NNK1, hits give low values 0.952 | S. cerevisiae deletion strains, strain TSCII, hits give low values 0.956
